PMP22 txn prim = modulators of PMP22 gene transcription in S16 Schwann cells; Potency, µM (titrated, usually from 57.5 µM), actives largely listed as inhibitors; AID 1508649; S16 Pmp22-F2sN Schwann cells, FLuc/NLuc coincidence luminescence, 24 h; 2% of 43,000 active; active = clear falling dose curves in both reporters; inconclusive = both reporters move, but less clearly or upward; inactive = either reporter flat; the % is the NLuc reporter signal
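Luminescent read-out of sequential FLuc and NLuc signals from a reporter embedded in the Pmp22 3' UTR of S16 Schwann cells, taken after 24 h compound exposure at 37C; compounds reducing both signals score as inhibitors of expression.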
SKOV3 invasion = ovarian cancer metastasis inhibition, 3D TME model. Potency, µM (top dose mostly 45.8 µM), actives largely listed as inhibitors. SKOV3ip1-GFP adhesion/invasion on 3D omental model, fluorescence. AID 1963576. 0.1% of 46,000 active; note: nearly all actives have a fitted effect of over 65% in size
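A 3D layer of primary human omental fibroblasts, mesothelial cells, fibronectin and collagen I, grown 48 hr, received SKOV3ip1-GFP cells in serum-free medium plus compounds at 0.36-46 umol/L. After 2 hr RT and 16 hr 37 C, fixed adherent GFP cells were counted; normalized to DMSO and tomatine.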
pS6 MEF inh = inhibitors of mTORC1 signaling in Tsc2-/- p53-/- MEF cells; Tsc2-/- p53-/- MEF, phospho-rpS6 immunofluorescence/PI, 24 h; Potency, µM (doses to about 38.3 µM), hits mostly inhibitors; 0.78% of 44,000 active; note: nearly all actives have a fitted effect of over 50% in size
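Tsc2-/-, p53-/- mouse embryonic fibroblasts (empty-vector line) exposed to compound 24 hrs at 37 C, fixed, immunostained for phospho-rpS6 and counterstained with propidium iodide. Acumen laser scanning gives % positive cells from Alexa 488/PI ratio, thresholded using 7.5 nM rapamycin; PI count gives viability.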
S16 F2sN tox = toxic to S16 Pmp22-F2sN Schwann cells; S16 Pmp22-F2sN Schwann cells (luciferase reporters placed in the Pmp22 gene) viability, CellTiter-Glo, 24 h; Potency, µM (top dose mostly 57.5 µM), hits mostly cytotoxic; 0.48% of 43,000 active; note: nearly all actives have a fitted effect of over 65% in size
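CellTiter-Glo counter-screen, qHTS, 1536-well. Cells: S16(c9) Pmp22-F2sN, 500-1,000/well in DMEM + 10% FBS. Cpd 23 nL pin transfer, 24 h, 37C/5% CO2. Read: luminescence, CCD imager.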
NLuc saturating = inhibits NanoLuc at saturating substrate, PMP22 counter-screen | shares compounds with PMP22 txn prim | Secreted NLuc enzyme (filtered S16 cell medium), Nano-Glo luminescence | Potency, µM (top dose mostly 57.5 µM), most hits filed as inhibitors | 4% of 690 active | AID 1508638
NLuc Km ctr = inhibits NanoLuc under Km conditions, PMP22 counter-screen; shares compounds with PMP22 txn prim; secreted NLuc enzyme, coelenterazine luminescence, Km conditions; Potency, µM (top dose mostly 57.5 µM), hits mostly inhibitors; 5% of 690 active; AID 1508639
FLuc ctr PMP22 = counter-screen for PMP22 expression modulators: firefly luciferase inhibition; shares compounds with PMP22 txn prim; purified P. pyralis FLuc, luminescence, 10 min; Potency, µM (top dose mostly 57.5 µM), hits mostly inhibitors; 690 tested, under 10 active; AID 1508640
Target sequence (P08659 whole entry, looked up): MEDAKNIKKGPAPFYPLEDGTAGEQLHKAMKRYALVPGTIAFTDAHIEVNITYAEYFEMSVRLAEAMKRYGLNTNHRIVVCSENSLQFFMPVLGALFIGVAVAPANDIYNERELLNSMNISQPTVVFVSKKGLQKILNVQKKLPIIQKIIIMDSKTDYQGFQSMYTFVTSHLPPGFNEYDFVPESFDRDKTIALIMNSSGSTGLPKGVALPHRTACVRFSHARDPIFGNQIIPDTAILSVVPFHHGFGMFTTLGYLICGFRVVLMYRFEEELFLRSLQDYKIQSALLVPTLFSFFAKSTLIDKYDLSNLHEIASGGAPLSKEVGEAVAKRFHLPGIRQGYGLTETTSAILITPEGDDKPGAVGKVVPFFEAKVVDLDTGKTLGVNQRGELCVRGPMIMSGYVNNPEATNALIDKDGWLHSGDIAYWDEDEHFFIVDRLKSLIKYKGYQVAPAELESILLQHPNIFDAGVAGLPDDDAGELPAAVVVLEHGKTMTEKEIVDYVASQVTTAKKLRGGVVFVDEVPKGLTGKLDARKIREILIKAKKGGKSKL
S16 viab conf = S16 Schwann cell cytotoxicity, confirmatory; S16 Schwann cells viability, CellTiter-Glo ATP luminescence, 24 h; AID 1508641; Potency, µM (doses to about 57.5 µM), actives largely listed as cytotoxic; 7% of 690 active; shares compounds with PMP22 txn prim
PMP22 txn conf = PMP22 transcription modulation, confirmatory; shares compounds with PMP22 txn prim; S16 Schwann cells Pmp22-F2sN, dual luciferase, 24 h; Potency, µM (series often up to 57.5 µM), usual class: inhibitors; 22% of 690 active; AID 1508646; active = clear falling dose curves in both reporters; inconclusive = both reporters move, but less clearly or upward; inactive = either reporter flat; the % is the FLuc reporter signal
PMP22 HiBiT cnf = confirmation of modulators of rat PMP22 protein expression; shares compounds with PMP22 txn prim; S16 Schwann cells Pmp22-HiBiT, luminescence, 48 h; Potency, µM (titrated, usually from 27.9 µM), actives largely listed as inhibitors; 95 tested, under 10 active; AID 1508647
Numbers stand for hits. Sampled rows, rich in hits. Any-hit rate of the full collection: about 2.6%. Unless noted, calls come from the whole dose curve; as a rule, active = well fitted curve in the direction sought with a large enough effect; inconclusive = small, poorly fitted or top-dose-only effect, or another doubt; inactive = no such curve, though single readings can be large; an effect the other way counts as inactive or inconclusive.

Screening CCCCCOc1ccc(/C=C/C(=O)Nc2sc(C(C)=O)c(C)c2C(=O)OCC)cc1OC returned PMP22 txn prim 7.5µM, SKOV3 invasion inactive, pS6 MEF inh inactive, S16 F2sN tox inactive, NLuc saturating inactive, NLuc Km ctr inactive, FLuc ctr PMP22 inactive, S16 viab conf inactive and PMP22 txn conf inactive.
For COc1cc2cc(CNc3ccc(C)cc3)c(=O)n(CC(=O)Nc3ccc(F)cc3F)c2cc1OC the results were PMP22 txn prim inactive, SKOV3 invasion inactive, pS6 MEF inh 5.2µM and S16 F2sN tox inactive.
For COC(=O)c1c(-c2ccc(Cl)cc2)noc1N1CCN(c2ccc(F)cc2)CC1 the results were PMP22 txn prim 3.8µM, SKOV3 invasion inactive, pS6 MEF inh inactive, S16 F2sN tox inactive, NLuc saturating inactive, NLuc Km ctr inactive, FLuc ctr PMP22 inactive, S16 viab conf inconclusive, PMP22 txn conf 13µM and PMP22 HiBiT cnf inactive.
COc1ccc(-c2cc(C(F)(F)F)nc(S(C)(=O)=O)n2)cc1 was read as PMP22 txn prim 20µM, SKOV3 invasion inconclusive, pS6 MEF inh 15µM, S16 F2sN tox inconclusive, NLuc saturating inactive, NLuc Km ctr 14µM, FLuc ctr PMP22 inactive, S16 viab conf inconclusive, PMP22 txn conf 16µM and PMP22 HiBiT cnf inactive.
For Cc1cccc(NC(=O)Cn2c(=O)c3cccn3c3ccccc32)c1C the results were PMP22 txn prim inconclusive, SKOV3 invasion inactive, pS6 MEF inh inconclusive, S16 F2sN tox inactive, NLuc saturating inactive, NLuc Km ctr inactive, FLuc ctr PMP22 inactive, S16 viab conf inactive and PMP22 txn conf inactive.
For CCOc1ccc(OCC)c(NC(=O)CN(C)S(=O)(=O)c2ccc3c(c2)CCCC(=O)N3)c1 the results were PMP22 txn prim 20µM, SKOV3 invasion inactive, pS6 MEF inh inactive, S16 F2sN tox inactive, NLuc saturating inactive, NLuc Km ctr inactive, FLuc ctr PMP22 inactive, S16 viab conf inactive and PMP22 txn conf inactive.
COc1ccccc1N1CCN(c2ncnc3c2cnn3-c2cc(Cl)ccc2C)CC1 was read as PMP22 txn prim 8.4µM, SKOV3 invasion inactive, pS6 MEF inh inactive, S16 F2sN tox inconclusive, NLuc saturating inconclusive, NLuc Km ctr inconclusive, FLuc ctr PMP22 inactive, S16 viab conf inconclusive and PMP22 txn conf inconclusive.
`COC(=O)c1c(-c2ccc(Cl)cc2)noc1N1CCN(c2ccccc2OC)CC1` gave PMP22 txn prim 8.9µM, SKOV3 invasion inconclusive, pS6 MEF inh inactive, S16 F2sN tox inconclusive, NLuc saturating inactive, NLuc Km ctr inactive, FLuc ctr PMP22 inactive, S16 viab conf inactive, PMP22 txn conf 19µM and PMP22 HiBiT cnf inactive.
Screening CS(=O)(=O)c1ccc(C(=O)Nc2ccc(Cl)c(-c3ccccn3)c2)c(Cl)c1 returned SKOV3 invasion inactive.
For Cc1cccc(C)c1Nc1c(-c2ccsc2)nc2ccc(Cl)cn12 the results were PMP22 txn prim inactive, SKOV3 invasion inactive, pS6 MEF inh inactive and S16 F2sN tox inactive.
`Cc1oc2ncn(CC(C)C)c(=O)c2c1C(=O)NCCc1ccc(Cl)cc1` gave PMP22 txn prim inconclusive, SKOV3 invasion inactive, pS6 MEF inh inactive and S16 F2sN tox inactive.

Screening data deposited in PubChem BioAssay by National Center for Advancing Translational Sciences (NCATS).
